This note sets out measurements from PubChem BioAssay.

The structures appear in SMILES notation. A number with no mark means an inactive call. For some of these results: Potency and affinity values are given separately. Active and inactive are the calls of the source. Unless noted, how the calls were made is not given here.

A short description of assay [1]: antimalarial activity against Dd2 strain (AID 2302;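 active means growth inhibition above 50% at the single 2 µM test dose, taken to imply half-maximal potency below 2 µM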;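 further: 0% = DMSO untreated growth and 100% = chloroquine plus artemisinin killed control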). Particulars: P. falciparum Dd2 in RBCs, LDH growth readout, 72 h; at 2 µM; active compounds read high.
The nature of assay [2]: human hepatoma cell viability loss – ATP luminescence, cytotoxicity control for P. falciparum antimalarial project, primary screen (AID 2303;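 active means inhibition above 50%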;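 further: 0% = DMSO wells and 100% = digitonin-killed cells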). Particulars: HepG2 viability, 24-48 h, at 10 µM, active compounds read high.
In assay [3] the target is L-lactate dehydrogenase (Plasmodium falciparum (isolate CDC / Honduras)) (UniProt Q27743). Description: PfLDH activity inhibition – cell lysate, 3D7 strain, counter-screen for P. falciparum growth inhibition project (AID 2304).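 Further: 0% = vehicle and 100% = reference inhibitor.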 The following applies: P. falciparum 3D7 crude extract, LDH APAD/NBT absorbance; at 2 µM; active compounds read high. On the technique in general: A counterscreen serves to expose hits that act by an unwanted route or on another target.
Chain of L-lactate dehydrogenase (Plasmodium falciparum (isolate CDC / Honduras)) (Q27743 whole entry, looked up): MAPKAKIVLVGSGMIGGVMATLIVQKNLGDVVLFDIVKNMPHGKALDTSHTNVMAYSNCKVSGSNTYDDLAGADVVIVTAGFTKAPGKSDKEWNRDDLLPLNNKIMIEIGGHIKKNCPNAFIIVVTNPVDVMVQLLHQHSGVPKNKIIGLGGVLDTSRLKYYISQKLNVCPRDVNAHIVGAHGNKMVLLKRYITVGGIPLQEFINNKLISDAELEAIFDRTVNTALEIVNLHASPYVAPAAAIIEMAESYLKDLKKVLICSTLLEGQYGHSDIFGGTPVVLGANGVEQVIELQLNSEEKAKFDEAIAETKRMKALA

Assay [4] in a line: inhibition of 3D7 malaria parasite growth – strain 3D7 (AID 2306).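 Further: 0% = DMSO wells and 100% = chloroquine plus artemisinin control wells.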 The following applies: P. falciparum 3D7 erythrocytic growth, LDH absorbance, 72 h; at 2 µM; active compounds read high.
Assay [5] addresses Calcium-dependent protein kinase 1 (Plasmodium falciparum (isolate 3D7)) (UniProt P62344). Nature of the assay: PfCDPK1 kinase inhibitors, biochemical, TCAMS library (AID 1159585; cut-off not given, nearly all actives have IC50 up to about 0.98 µM;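 further: inhibitors leave more ATP so luminescence rises with inhibition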). Particulars: recombinant PfCDPK1, Kinase-Glo ATP depletion luminescence.
For assay [6], the target named is Plasmodium falciparum protein kinase 6 (PK6, PF3D7_1337100) (UniProt Q8IDW1). Description: PfPK6 kinase inhibitors, biochemical, TCAMS library (AID 1159586). The following applies: recombinant PfPK6, Kinase-Glo ATP depletion luminescence. (In general: Kinase-Glo reads ATP consumption through a luciferase reaction.)
Chain of Plasmodium falciparum protein kinase 6 (PK6, PF3D7_1337100) (Q8IDW1 1-305): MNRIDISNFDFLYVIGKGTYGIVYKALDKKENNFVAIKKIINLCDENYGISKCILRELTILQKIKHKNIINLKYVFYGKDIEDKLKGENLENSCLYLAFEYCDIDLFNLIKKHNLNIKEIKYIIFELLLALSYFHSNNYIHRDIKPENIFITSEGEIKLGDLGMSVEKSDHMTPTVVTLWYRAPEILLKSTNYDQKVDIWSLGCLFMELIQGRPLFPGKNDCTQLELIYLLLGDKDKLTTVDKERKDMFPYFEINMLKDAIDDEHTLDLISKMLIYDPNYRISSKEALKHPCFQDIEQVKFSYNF
Assay [7] deals with Protein kinase 7 (PK7), Plasmodium falciparum 3D7 (PF3D7_0213400) (UniProt Q7YTF7). Description: inhibition of Plasmodium PK7 catalytic activity – biochemical, TCAMS antimalarial set, Kinase-Glo luminescence (AID 1159587). Particulars: recombinant PfPK7, Kinase-Glo ATP depletion luminescence.
Chain of Protein kinase 7 (PK7), Plasmodium falciparum 3D7 (PF3D7_0213400) (Q7YTF7 1-343): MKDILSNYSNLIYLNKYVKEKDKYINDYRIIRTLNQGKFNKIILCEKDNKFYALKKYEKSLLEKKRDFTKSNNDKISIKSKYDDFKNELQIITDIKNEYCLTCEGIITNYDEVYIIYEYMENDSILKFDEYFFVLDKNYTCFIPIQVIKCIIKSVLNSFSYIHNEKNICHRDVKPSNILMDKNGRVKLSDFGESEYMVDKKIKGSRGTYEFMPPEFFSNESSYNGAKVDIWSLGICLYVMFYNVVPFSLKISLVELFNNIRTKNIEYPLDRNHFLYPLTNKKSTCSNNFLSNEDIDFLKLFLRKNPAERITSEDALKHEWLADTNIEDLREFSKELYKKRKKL
Assay [8] has as its target Calcium-dependent protein kinase 4 (Plasmodium falciparum (isolate 3D7)) (UniProt Q8IBS5). Nature of the assay: PfCDPK4 kinase inhibitors, biochemical, TCAMS library (AID 1159588; cut-off not given, nearly all actives have IC50 up to about 0.91 µM). The following applies: recombinant PfCDPK4, Kinase-Glo ATP depletion luminescence.

Chain of Calcium-dependent protein kinase 1 (Plasmodium falciparum (isolate 3D7)) (P62344 whole entry, looked up): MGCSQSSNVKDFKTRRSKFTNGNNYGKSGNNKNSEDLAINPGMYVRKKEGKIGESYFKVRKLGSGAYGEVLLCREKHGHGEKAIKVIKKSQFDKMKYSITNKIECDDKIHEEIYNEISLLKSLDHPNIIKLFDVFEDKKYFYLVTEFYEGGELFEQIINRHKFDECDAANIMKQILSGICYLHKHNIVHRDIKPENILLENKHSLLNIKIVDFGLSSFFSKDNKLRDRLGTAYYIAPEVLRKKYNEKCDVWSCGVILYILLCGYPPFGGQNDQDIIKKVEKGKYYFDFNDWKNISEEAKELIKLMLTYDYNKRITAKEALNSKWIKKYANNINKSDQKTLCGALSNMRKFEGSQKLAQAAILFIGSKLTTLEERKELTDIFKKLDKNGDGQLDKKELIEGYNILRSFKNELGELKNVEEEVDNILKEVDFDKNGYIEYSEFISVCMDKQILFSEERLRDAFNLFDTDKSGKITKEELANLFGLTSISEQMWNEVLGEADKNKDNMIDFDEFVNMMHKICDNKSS
Chain of Calcium-dependent protein kinase 4 (Plasmodium falciparum (isolate 3D7)) (Q8IBS5 whole entry, looked up): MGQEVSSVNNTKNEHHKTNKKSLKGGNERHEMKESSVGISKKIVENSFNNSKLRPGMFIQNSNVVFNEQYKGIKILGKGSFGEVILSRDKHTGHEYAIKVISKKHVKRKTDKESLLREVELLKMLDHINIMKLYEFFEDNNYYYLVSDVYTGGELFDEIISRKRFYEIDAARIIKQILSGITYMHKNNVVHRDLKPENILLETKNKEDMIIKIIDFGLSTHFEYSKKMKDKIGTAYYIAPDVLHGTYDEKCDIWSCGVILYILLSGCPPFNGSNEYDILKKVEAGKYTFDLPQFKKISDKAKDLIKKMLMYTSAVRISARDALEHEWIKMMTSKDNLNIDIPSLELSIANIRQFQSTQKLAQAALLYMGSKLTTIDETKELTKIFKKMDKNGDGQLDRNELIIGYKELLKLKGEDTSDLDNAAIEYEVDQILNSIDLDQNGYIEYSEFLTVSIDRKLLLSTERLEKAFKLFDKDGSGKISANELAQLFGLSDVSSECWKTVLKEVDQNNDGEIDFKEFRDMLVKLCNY

Usually inhibition stands for the change of the read-out against control, counted positive when it falls. Consider `Cc1cc(F)ccc1N(c1nc(-c2cc(Cl)ccc2Cl)cs1)C1CCNC1` (stereo not given), for which the growth inhibition was 3% in assay [1] and 99% (active) in assay [4]. For the same molecule, the inhibition in assay [2] was 19%; in assay [3], 0%. Also, the result in assay [5], in assay [6], in assay [7] and in assay [8] was inactive.

For `N#Cc1ccc(-c2nc(CO)c(C(=O)NCCCCN3CCC(c4ccc5c(c4OCC(N)=O)CCCC5)CC3)s2)cc1`, the growth inhibition in assay [1] was -1%; in assay [4], 92% (active). Further, the figures for the inhibition in assay [2] and in assay [3] were 9% and 4%, respectively. Further, the outcome in assay [5], in assay [6], in assay [7] and in assay [8] was inactive.

Take `O=C(Nc1cccc(-c2ccc(-c3nc4ccc(C(F)(F)F)cc4[nH]3)cc2)c1)c1ccncc1`: the growth inhibition in assay [1] was 90% (active); in assay [4] it was 100% (active). The inhibition was 79% (active) in assay [2] and -1% in assay [3]. Further, the outcome in assay [5], in assay [6], in assay [7] and in assay [8] was inactive.

Regarding `c1ccc(CCNc2ccnc(Nc3ccc4n[nH]nc4c3)n2)cc1`, the figures for the growth inhibition in assay [1] and in assay [4] were 95% (active) and 101% (active), respectively. The results for the inhibition in assay [2] and in assay [3] were 33% and -4%, respectively. Also, the outcome in assay [5], in assay [6], in assay [7] and in assay [8] was inactive.

In the case of `CCCCN(C)CC#Cc1ccc2[nH]c(C)c(Cl)c(=O)c2c1`, the growth inhibition was 97% (active) in assay [1] and 98% (active) in assay [4]. Further, the inhibition is -2% in assay [2] and -6% in assay [3]. Also, the result in assay [5], in assay [6], in assay [7] and in assay [8] was inactive.

In the case of `CC(CN(C)C)C(=O)Nc1cccc(-c2ccc(-c3nc4ccc(C(F)(F)F)cc4[nH]3)cc2)c1` (stereo not given), the growth inhibition in assay [1] is 97% (active); in assay [4], 99% (active). Also, the inhibition was 26% in assay [2] and -2% in assay [3]. Further, the result in assay [5], in assay [6], in assay [7] and in assay [8] was inactive.

Take `O=[N+]([O-])c1cccc(CNCC2CCN(Cc3ccc4ccccc4c3)CC2)c1`: the figures for the growth inhibition in assay [1] and in assay [4] were 42% and 100% (active), respectively. Moreover, the inhibition in assay [2] was 18%; in assay [3], 4%. The result in assay [5], in assay [6], in assay [7] and in assay [8] was inactive.

Take `CCCC(C)Nc1nc(C)cc(N[C@@H](CC(C)C)C(=O)Nc2ccc(OC)cc2)n1` (stereo not given in full): the growth inhibition in assay [1] was 68% (active); in assay [4] it was 98% (active). Moreover, the values for the inhibition in assay [2] and in assay [3] were 18% and -1%, respectively. For the same molecule, the result in assay [5], in assay [6], in assay [7] and in assay [8] was inactive.

`CC(=O)NCC(=O)NC1=NC(C)(C)N(OCc2ccc3ccccc3c2)C(N)=N1`: the growth inhibition in assay [1] was 97% (active); in assay [4] it was 95% (active). Also, the inhibition is 66% (active) in assay [2] and -1% in assay [3]. For the same molecule, the outcome in assay [5], in assay [6], in assay [7] and in assay [8] was inactive.

`CCC(CC)C(CC(=O)NC(C)(C)CCc1ccccc1OC)Nc1ccc(C#N)c2ccccc12` (stereo not given): the growth inhibition was 91% (active) in assay [1] and 93% (active) in assay [4]. For the same molecule, the inhibition in assay [2] was 9%; in assay [3] it was -1%. Further, the outcome in assay [5], in assay [6], in assay [7] and in assay [8] was inactive.

For `Cc1cc(NC(=O)c2coc3cc(F)c(N4C[C@@H](C)N(C)[C@@H](C)C4)cc23)cnc1-c1ccc(C#N)cc1`, the growth inhibition in assay [1] was 71% (active); in assay [4], 99% (active). In addition, the inhibition in assay [2] was 35%; in assay [3], -3%. Further, the outcome in assay [5], in assay [6], in assay [7] and in assay [8] was inactive.

In the case of `N#Cc1ccccc1N1CCN(C2CCC(NC(=O)c3n[nH]c4cc(C(F)(F)F)ccc34)CC2)CC1` (stereo not given), the growth inhibition in assay [1] was 34%; in assay [4], 84% (active). Besides, the inhibition in assay [2] is 15%; in assay [3], -4%. In addition, the result in assay [5], in assay [6], in assay [7] and in assay [8] was inactive.

In the case of `COc1ccc(CCN(Cc2cccs2)C(=O)c2cc3sccc3n2C)cc1OC`, the growth inhibition was 97% (active) in assay [1] and 94% (active) in assay [4]. Also, the inhibition in assay [2] is 0%; in assay [3] it was 1%. Also, the result in assay [5], in assay [6], in assay [7] and in assay [8] was inactive.

For the molecule `CN(C)CCCn1c(C(=O)OC(c2ccccc2)c2ccccc2)cc2cc(OCc3ccccc3)ccc21`, the growth inhibition is 85% (active) in assay [1] and 82% (active) in assay [4]. The inhibition is 12% in assay [2] and 0% in assay [3]. The outcome in assay [5], in assay [6], in assay [7] and in assay [8] was inactive.

Take `Cc1[nH]c(C)c(-c2ccc(Oc3cccc(Cl)c3)cc2)c(=O)c1Br`: the growth inhibition in assay [1] is 97% (active); in assay [4] it was 98% (active). Besides, the inhibition in assay [2] is 46%; in assay [3] it was 3%. For the same molecule, the result in assay [5], in assay [6], in assay [7] and in assay [8] was inactive.

On to `CC(C)NCc1cccc(-c2ccc(NC(=O)c3cccc(C#N)c3)cc2)c1`, for which the growth inhibition in assay [1] is 95% (active); in assay [4], 101% (active). In addition, the inhibition in assay [2] is 22%; in assay [3] it was 6%. In addition, the outcome in assay [5], in assay [6], in assay [7] and in assay [8] was inactive.

Consider `c1ccc(CCNc2nc(NCC(c3ccccc3)c3ccccc3)c3[nH]cnc3n2)cc1`, for which the results for the growth inhibition in assay [1] and in assay [4] were 95% (active) and 100% (active), respectively. Moreover, the inhibition in assay [2] is 9%; in assay [3] it was -1%. Moreover, the outcome in assay [5], in assay [6], in assay [7] and in assay [8] was inactive.

Consider `Cc1cccc(Oc2cccc3[nH]nc(N)c23)c1`, for which the growth inhibition in assay [1] was -3%; in assay [4], 85% (active). In addition, the inhibition was 6% in assay [2] and -2% in assay [3]. The result in assay [5], in assay [6], in assay [7] and in assay [8] was inactive.

As to `CC(=O)Oc1c(C2CCN(CCCCNC(=O)c3ccc(NC(=O)c4ccc(Cl)cc4)cc3)CC2)ccc2c1CCCC2`, the results for the growth inhibition in assay [1] and in assay [4] were 80% (active) and 100% (active), respectively. In addition, the inhibition in assay [2] was 21%; in assay [3], 2%. Moreover, the outcome in assay [5], in assay [6], in assay [7] and in assay [8] was inactive.

Take `CCOc1cc(Cc2cnc(N)nc2N)cc(OCC)c1-n1cccc1`: the growth inhibition in assay [1] is -1%; in assay [4] it was 98% (active). Also, the inhibition in assay [2] is -1%; in assay [3], -2%. For the same molecule, the result in assay [5], in assay [6], in assay [7] and in assay [8] was inactive.
